Data on 59 molecules can be found in PubChem BioAssay AID1851 (National Center for Advancing Translational Sciences (NCATS), 2009).

Among all 16,000 compounds or so, about 5,700 (36%) were called active. Not shown: some 24% with an inconclusive outcome. The list shows a part of the results. Values without a mark were called inactive. Calls follow the shape of the dose curve; as a rule, active = well fitted curve in the direction sought with a large enough effect; inconclusive = small, poorly fitted or top-dose-only effect, or effect the other way; inactive = no such curve, though single readings can be large or run the other way.
% is scaled to controls: 0 for no effect and ±100 for the full control effect.

For this test, the target named is Cytochrome P450 1A2 (Homo sapiens) (UniProt P05177). Kind of test: Cytochrome panel assay with activity outcomes. As to conditions: recombinant CYP, pro-luciferin dealkylation, luminescence, p450-cyp1a2; series mostly up to 57.1 µM; activity, negative = inhibition: at the top concentration.
Chain of Cytochrome P450 1A2 (Homo sapiens) (P05177 whole entry, looked up): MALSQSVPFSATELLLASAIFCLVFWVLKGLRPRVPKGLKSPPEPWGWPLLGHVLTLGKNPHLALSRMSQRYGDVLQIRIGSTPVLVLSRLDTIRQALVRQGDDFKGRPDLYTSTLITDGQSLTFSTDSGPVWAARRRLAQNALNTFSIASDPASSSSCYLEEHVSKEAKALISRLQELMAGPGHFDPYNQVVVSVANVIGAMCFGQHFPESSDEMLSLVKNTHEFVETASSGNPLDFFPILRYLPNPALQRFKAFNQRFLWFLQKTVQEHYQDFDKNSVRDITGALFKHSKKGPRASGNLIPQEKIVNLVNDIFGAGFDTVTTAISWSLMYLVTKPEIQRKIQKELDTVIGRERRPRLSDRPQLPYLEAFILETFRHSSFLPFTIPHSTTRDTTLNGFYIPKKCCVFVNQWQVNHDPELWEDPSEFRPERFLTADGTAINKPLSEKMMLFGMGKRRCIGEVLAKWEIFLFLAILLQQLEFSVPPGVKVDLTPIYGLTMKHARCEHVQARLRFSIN
On to `COc1ccc(-c2cc([C@H](O)[C@@H]3CCCCN3)c3ccccc3n2)cc1`, for which the activity, negative = inhibition was -11% [at 2.29 µM].
As for `N#CC1=C(N)OC2=C(CC/C2=C\c2ccccc2)C1c1ccccc1` (centres undefined), the AC50 (commonly the concentration at which the activity in the assay is half-maximal) was 2.51 µM (active).
Consider `CCOC(=O)c1c(NC(=O)C2C3CCC(O3)C2C(=O)O)sc(C)c1-c1ccc(C)cc1` (centres undefined), for which the “activity, negative = inhibition” value was 9.59%.
As to `O=C(Nc1nc2ccccc2n1CCN1CCCCC1)C1CCCCC1`, the “activity, negative = inhibition” value is -14.4%.
For the molecule `N#C/C(=C\c1ccc(Oc2ccc(C(F)(F)F)cc2[N+](=O)[O-])cc1)c1nc2ccccc2[nH]1`, the “activity, negative = inhibition” value was -26.8%.
Regarding `CC(C)NC(=O)N1CCC2(CC1)CCN(C(=O)c1cccc(F)c1)CC2`, the “activity, negative = inhibition” value is 17.5%.
As for `COC(=O)c1ccc(CSc2nc3cc(Cl)ccc3s2)o1`, the concentration at half-maximal activity (AC50) is 2 µM (active).
In the case of `COc1ccc(CSC2=C(C#N)C(=O)NC3(CCCCC3)S2)cc1`, the activity, negative = inhibition was -5.77% [at 2.29 µM].
Regarding `O=C(c1ccc([N+](=O)[O-])cc1)n1nc(-c2ccccc2)nc1NCc1ccccc1`, the AC50 is 7.08 µM (active).
Same read-out and setting: in the case of `Cc1nc2ccccn2c1C(=O)N/N=C/c1ccccc1[N+](=O)[O-]` it was 15.8 µM (active).
Turning to `CN1CCN(C(=O)c2ccc3c(=O)n4c(nc3c2)CCCCC4)CC1`, the “activity, negative = inhibition” value was -16.5%.
`O=C(Cc1cccc2ccccc12)N/N=C/c1ccc(Sc2nc3ccccc3s2)o1`: the “activity, negative = inhibition” value is -12.4%.
On to `COCC(=O)N1CCC2(CC1)CCN(c1ccccn1)CC2`, for which the “activity, negative = inhibition” value is -5.05%.
Still for that read-out and setting: in the case of `CCc1cccc(N(C)C(N)=Nc2cccc3ccccc23)c1` it was -7.54%; in that of `C#CCCCO/N=C1/C[C@@H](O)[C@@H](O)[C@@H]2[C@H]3C(=O)N(c4ccc(F)cc4F)C(=O)[C@@H]3CC[C@@H]12`, 5.29% [at 11.4 µM].
For the molecule `CS(=O)(=O)N1CCN(c2ccccc2NC(=O)c2ccc(Br)o2)CC1`, the AC50 was 14.1 µM (active).
With `CCCCCCCCC(=O)N/N=C/c1ccccn1`, the half-maximal activity concentration (AC50) was 4.47 µM (active).
Consider `N#C/C(=C\c1cc(Cl)cc(Cl)c1O)C(=O)NC1CCCCC1`, for which the AC50 was 5.01 µM (active).
With `O=C(CSCc1c(F)cccc1Cl)NCC1CCCO1` (centres undefined), the AC50 was 15.8 µM (active).
Regarding `CCNc1ncc2nc(-c3ccc(Cl)cc3)c(=O)n(C3CC3)c2n1`, the concentration at half-maximal activity (AC50) is 0.501 µM (active).
In the case of `N[C@@H](Cc1c[nH]c2ccc([N+](=O)[O-])cc12)C(=O)O`, the activity, negative = inhibition is -10.4% [at 11.4 µM].
On to `O=[N+]([O-])c1ccc(N2CCCCC2)c(Cl)c1N1CCCCC1`, for which the AC50 was 2 µM (active).
On to `C/C(=N\N1CCN(C2c3ccccc3-c3ccccc32)CC1)c1ccncc1`, for which the concentration at half-maximal activity (AC50) was 8.91 µM (active).
For `CS(=O)(=O)Nc1cccc(-c2ccc3ncnc(Nc4ccc(F)cc4)c3c2)c1`, the half-maximal activity concentration (AC50) is 0.794 µM (active).
For the molecule `Cc1ccc(C)c(S(=O)(=O)NCc2ccc(C(=O)N3CCC(Cc4ccccc4)CC3)cc2)c1`, the “activity, negative = inhibition” value is -9.01%.
For the molecule `CCN(CC)CCCNC(=O)CC1Sc2ccccc2NC1=O` (centres undefined), the “activity, negative = inhibition” value was -13.3%.
For the molecule `N#Cc1cccc(-c2cc(-n3ccnc3)ncn2)c1`, the half-maximal activity concentration (AC50) was 0.126 µM (active).
Consider `Nc1c(O)cccc1C(=O)C[C@@H](N)C(=O)O`, for which the activity, negative = inhibition was -7.38% [at 25.6 µM].
On to `Cc1ccc(C(c2ccc(C)o2)c2cccc([N+](=O)[O-])c2O)o1`, for which the AC50 is 11.2 µM (active).
For `N=c1n(-c2ccccc2)c(O)cc(=O)n1-c1ccccc1`, the “activity, negative = inhibition” value is -4.91%.
Consider `FC(F)(F)c1ccccc1-c1nc(NC2CC2)c2ccccc2n1`, for which the AC50 was 0.398 µM (active).
On the same count and under the same terms, under `CC(/C=N/NC(=O)Cc1cccs1)=C\c1ccco1` stands 11.2 µM (active).
Turning to `c1csc(CNc2ncncc2-c2ccoc2)c1`, the half-maximal activity concentration (AC50) is 2 µM (active).
Regarding `CC1(C)CC(NC(=O)c2ccc3c(c2)OCO3)CC(C)(C)N1`, the “activity, negative = inhibition” value was -25.9%.
`CCCc1cc(=O)[nH]c(=S)[nH]1`: the activity, negative = inhibition is -12% [at 25.6 µM].
Turning to `C[C@@H](C(=O)Nc1ccc2ccccc2c1)[C@@H]1C[C@@]1(C)[C@@H](N)c1ccccc1`, the concentration at half-maximal activity (AC50) is 15.8 µM (active).
As for `O=C1NC(O)=NC1(c1ccccc1)c1ccccc1`, the “activity, negative = inhibition” value was -12.9%.
`Cc1ccc(N=Nc2c(N)n(-c3ccccc3)[nH]c2=O)cc1`: the AC50 is 2.82 µM (active).
For `NC(=O)c1nn(-c2ccccc2)c(=O)cc1O`, the “activity, negative = inhibition” value is 1.04%.
Turning to `Fc1ccc(-c2ccnc3nc(N4CCOCC4)nn23)cc1`, the AC50 was 10 µM (active).
As for `COC(=O)c1c(-c2cc(OC)c(OC)c(OC)c2)c2ccc(OCc3ccccn3)cc2c(=O)n1-c1ccc(N)cc1`, the “activity, negative = inhibition” value is -16%.
Regarding `COC(=O)Cn1c(=N)n(CCN2CCCCC2)c2ccccc21`, the “activity, negative = inhibition” value was -12%.
On to `CCCNC(=O)NS(=O)(=O)c1ccc(Cl)cc1`, for which the activity, negative = inhibition was -1.12% [at 25.6 µM].
On to `CCOc1cc2[nH]c(=O)n(CCC(=O)NCc3ccc(OC)cc3)c(=O)c2cc1OCC`, for which the “activity, negative = inhibition” value was -12.3%.
Still for that read-out and setting: in the case of `O=C(O)CCCCCNC(=O)c1ccccc1Br` it was 1.98%.
`O=C(NCc1cccnc1)C1COc2ccccc2O1` (centres undefined): the half-maximal activity concentration (AC50) was 15.8 µM (active).
In the case of `O=C1CC(=O)C(n2cncn2)C(c2cccc(Cl)c2)C1` (centres undefined), the “activity, negative = inhibition” value is 6.34%.
Turning to `Cc1cn([C@H]2C[C@H](O)[C@@H](COC(N)=O)O2)c(=O)[nH]c1=O`, the activity, negative = inhibition was -14.6% [at 2.29 µM].
Still for that read-out and setting: in the case of `CN(C)S(=O)(=O)c1nc(Cl)c2[nH]cnc2n1` it was 2.44% [at 11.4 µM].
In the case of `CC(=O)N1CC(=O)N(OCc2ccccc2)C1c1ccc(Cl)cc1Cl` (centres undefined), the “activity, negative = inhibition” value was 2.24%.
For the molecule `CC1(C)OC(=O)C(=CNc2cccc(O)c2)C(=O)O1`, the AC50 is 12.6 µM (active).
On to `Cc1ccccc1/C=C\C1=NCCN1`, for which the AC50 was 6.31 µM (active).
Turning to `c1ccc2c(N3CCNCC3)nc(-c3ccc4c(c3)OCO4)nc2c1`, the AC50 is 12.6 µM (active).
Regarding `Cc1cc2ccccc2n1CCNC(=O)c1ccccc1`, the concentration at half-maximal activity (AC50) was 4.47 µM (active).
Regarding `CCOc1ccc(-n2c(SCC(=O)Nc3ccc(OC)cc3)nc3c(c2=O)SCC3)cc1`, the “activity, negative = inhibition” value is -13.7%.
With `O=c1c2c(-c3cccs3)csc2ncn1-c1ccc(Br)cc1`, the AC50 is 0.794 µM (active).
For `CCc1ccc(-c2ccc(C(=O)C(F)(F)F)[nH]2)cc1`, the concentration at half-maximal activity (AC50) was 1.12 µM (active).
As for `CC1CCc2cc(F)ccc2N1C(=O)CSc1nnc2c(n1)[nH]c1ccc(F)cc12` (centres undefined), the AC50 is 0.501 µM (active).
`CCNC(=S)NNC(=O)CCn1c2ccccc2c2ccccc21`: the concentration at half-maximal activity (AC50) was 2.82 µM (active).
